Reference: PubChem BioAssay (NCI)
Compounds without any hit were thinned out: in the full panel of roughly 83,000, 20% have a hit.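 Cells were grown in 96-well plates and exposed to the test compound at a single concentration for 48 hours; results are reported as percent growth, with values below 10 considered active.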 A number with no mark means an inactive call. Active and inactive are the calls of the source.

What was measured:
Assay in all cases: NCI-60 one-dose screen, 48 h (100 = growth as untreated, 0 = no growth, -100 = all killed)
Conditions in all cases: 10 µM unless noted
RPMI-8226 leukemia = tested on: RPMI-8226 leukemia
OVCAR-8 ovarian = tested on: OVCAR-8 ovarian
OVCAR-5 ovarian = tested on: OVCAR-5 ovarian
OVCAR-4 ovarian = tested on: OVCAR-4 ovarian
SK-OV-3 ovarian = tested on: SK-OV-3 ovarian
IGROV1 ovarian = tested on: IGROV1 ovarian
HS 578T breast = tested on: HS 578T breast
NCI/ADR-RES ovarian = tested on: NCI/ADR-RES ovarian
T-47D breast = tested on: T-47D breast
BT-549 breast = tested on: BT-549 breast
MDA-MB-435 melanoma = tested on: MDA-MB-435 melanoma
SW-620 colon = tested on: SW-620 colon
MCF7 breast = tested on: MCF7 breast
HCT-116 colon = tested on: HCT-116 colon
HCC-2998 colon = tested on: HCC-2998 colon
KM12 colon = tested on: KM12 colon
OVCAR-3 ovarian = tested on: OVCAR-3 ovarian

SMILES	growth (RPMI-8226 leukemia)	growth (OVCAR-8 ovarian)	growth (OVCAR-5 ovarian)	growth (OVCAR-4 ovarian)	growth (SK-OV-3 ovarian)	growth (IGROV1 ovarian)	growth (HS 578T breast)	growth (NCI/ADR-RES ovarian)	growth (T-47D breast)	growth (BT-549 breast)	growth (MDA-MB-435 melanoma)	growth (SW-620 colon)	growth (MCF7 breast)	growth (HCT-116 colon)	growth (HCC-2998 colon)	growth (KM12 colon)	growth (OVCAR-3 ovarian)
C#Cc1nc(C2=C(C)C(O)CC2)cs1 (configuration not stated)	97.4%	107%	120%	115%	89%	5.36% (active)	104%	35.9%	92%	119%	105%	121%	85.1%	111%	115%		
Cc1ccc(C(=O)Nc2cccc(C(F)(F)F)c2)cc1Nc1nc(-c2cnccn2)nc2c1cnn2C	61.8%	77.3%	39.2%	83.7%	97.9%	52.7%	51.2%	75.6%	74.5%	143%	35.9%	58.4%	73.2%	35.6%	47.9%	56.6%	
COc1cc(-c2nc3ccc(-c4nnc(SCC(=O)Nc5ccc(C(C)=O)cc5)o4)cc3[nH]2)cc(OC)c1OC	108%	94.9%	99.9%	111%	112%	99.3%	103%	107%	103%	108%	108%	101%	92.6%	106%	112%	101%	
O=C(CN1CCOCC1)NNc1ncnc2ccccc12	90.9%	102%	69.3%	96.1%	107%	79.3%	89.5%	104%	41.6%	100%	91.7%	-26% (active)		81.7%	114%		
Cc1cc(=O)oc2cc(OCCCOc3ccc(/C=C/C(=O)Nc4ccc(Cl)cc4)cc3)ccc12	70.7%	67.1%	84%	12.6%	90.4%	73.2%	46.2%	56.6%	47.2%	64.4%	61.1%	27.2%		64.8%	69.6%		
O=C1c2c(c3c4cccnc4[nH]c3c3ccc4ccccc4c23)C(=O)N1CCO	72.7%	78%	121%	105%	84.8%	67.7%	121%	87.2%	37.2%	86.8%	85.1%	57.6%	30.2%	60.2%	101%		
Cc1ccccc1NC(=O)/C=C/c1ccc(OCCOc2ccc3c(C)cc(=O)oc3c2)cc1	94%	64.9%	103%	75.5%	77.6%	103%	61.2%	84.6%	84.1%	87.8%	90.4%	98.6%	85.7%	97.7%	114%		
Nc1ncc(-c2ccc3ncnc(N4CCc5cc(F)c(Cl)cc54)c3c2)cc1CO	-25.4% (active)	12.5%	19.9%	8.51% (active)	-18.4% (active)	-54.7% (active)	-18% (active)	9.17% (active)	0.798% (active)	-31.1% (active)	-34.4% (active)	11.1%	4.61% (active)		8.47% (active)	0.831% (active)	
COc1cc(/C=C/C(=O)c2ccc(F)cc2)ccc1Oc1nc(NCCO)nc(N2CCOCC2)n1	-1.38% (active)	86.1%	98.8%	88.4%	113%	70.6%	83.8%	78.9%		86.3%	48%	0.783% (active)		11.3%	103%	27.3%	98.8%
[Cl][Ru].c1ccc(-c2cc(-c3ccccn3)nc(-c3ccccn3)c2)cc1.c1ccc(-c2ccnc3c2ccc2c(-c4ccccc4)ccnc23)cc1	-41.8% (active)	-65.5% (active)	18.3%	15.6%	-12.1% (active)	-59.2% (active)	-15.1% (active)	93.7%	-11.4% (active)	-94.6% (active)	-62.2% (active)	-56.7% (active)	-28.2% (active)	-79% (active)	-72.9% (active)	-70.8% (active)	
C#Cc1nc(C2=C(C)C(OC(C)=O)/C(=N/OC(C)=O)C2)cs1 (configuration not stated)	-45.1% (active)	0.146% (active)	30.1%	-46% (active)	-78.4% (active)	-59% (active)	4.76% (active)	-5.63% (active)	67%	-74.3% (active)	88.9%	8.98% (active)	25.9%	19.9%	105%	-19.7% (active)	
OC1CCN(CCCOc2c3ccccc3nc3c2oc2ccc(Cl)cc23)CC1	-3.88% (active)	18.7%	21.2%	19.1%	45.6%	1.4% (active)	32%	21.5%	35.9%	57.1%	-40.6% (active)	2.39% (active)	2.99% (active)		21.9%		
COc1ccc(-c2cc(C(=O)N=Nc3c(O)[nH]c4ccccc34)c3ccccc3n2)cc1OC	99.4%	98%	91%	99.3%	103%	90.2%	97%	92.1%	87.3%	113%	98.1%	93.8%	89.9%	101%	97.8%	92%	
CNC(=O)c1cc(-c2ccc(NC(=O)Nc3ccc(N4CCN(C)CC4)c(C(F)(F)F)c3)cc2)nc2cccnc12	-35.8% (active)	-84% (active)	-88.6% (active)	-82.4% (active)	59.7%	-83.9% (active)	-55.7% (active)	-21.6% (active)	-18.8% (active)	-81.4% (active)	-93% (active)	-81.2% (active)		-98.4% (active)	-94.9% (active)		
NS(=O)(=O)c1cccc(Nc2nc(SCC(=O)c3ccc(Cl)cc3)nc3ccccc23)c1	65.4%	39.9%	116%	22.5%	103%	76.3%	43.5%	91.1%	63.3%	26.1%	77.6%	79.3%	65.6%	76.4%	112%	71.7%	
N#Cc1ccc(/C=N/NC(=O)c2[nH]c3ccc(Br)cc3c2-c2ccccc2)s1	-7.36% (active)	2.33% (active)	54.5%	54.6%	22.6%	17.3%	23.3%	9.75% (active)		-11.4% (active)		22.9%	5.58% (active)	-18.9% (active)	21.8%	11%	33.3%
Cc1cccc(/C=C/c2nn3c(-c4ccco4)nnc3s2)c1	100%	100%	98.2%	98.7%	114%	98.6%	106%	91.6%		90.8%		101%	78.5%	106%	95%	105%	110%
COc1cccc(-c2nn(-c3ccccc3)cc2-c2ccnc(N3CCN(C(=O)c4ccccc4)CC3)c2)c1	47.7%	56.4%	112%	77.9%	118%	76%	100%	43.4%	50.3%	91.4%	17%	72.1%	85.5%	73.3%	113%		
O=c1/c(=C\c2ccc(-c3ccccc3)o2)sc2nc(-c3ccccc3)nn12	102%	105%	104%	107%	105%	103%	95.4%	101%	92.9%	119%	101%	104%	99.1%	103%	113%		
